Drawing on publication PMC7862700, “An all-to-all approach to the identification of sequence-specific readers for epigenetic DNA modifications on cytosine”, this text covers binding signal for two sequences.

Holding throughout (test): DAPPL (digital affinity profiling via proximity ligation, sequencing); 10 mM Tris-HCl pH 7.5, 50 mM NaCl, 1 mM DTT, 4% glycerol, room temperature, 30 min; GST-TFs on glutathione beads, 16-mer random dsDNA library, 0.1% formaldehyde crosslink after washing; high values mean tight binding
Common to all, as to settings: protein: recombinant; tags: N-terminal GST; dsDNA, one strand shown

The target in one assay is T1, FLI1 (Homo sapiens, UniProt Q01543 1-452).
T1 sequence: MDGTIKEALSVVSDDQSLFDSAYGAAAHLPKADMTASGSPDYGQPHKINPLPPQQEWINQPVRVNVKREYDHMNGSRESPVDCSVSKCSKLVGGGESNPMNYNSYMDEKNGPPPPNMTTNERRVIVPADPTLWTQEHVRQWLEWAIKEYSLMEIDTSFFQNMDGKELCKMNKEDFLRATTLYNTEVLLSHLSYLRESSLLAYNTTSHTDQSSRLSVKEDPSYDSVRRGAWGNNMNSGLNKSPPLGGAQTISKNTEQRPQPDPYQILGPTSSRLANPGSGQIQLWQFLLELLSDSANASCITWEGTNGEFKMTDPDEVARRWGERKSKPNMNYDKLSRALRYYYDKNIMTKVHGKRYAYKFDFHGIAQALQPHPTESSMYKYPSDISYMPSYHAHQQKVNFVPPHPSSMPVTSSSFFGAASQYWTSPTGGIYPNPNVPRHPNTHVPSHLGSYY
A digest of the protocol:
(§1)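 Beads coated with glutathione captured GST-fused human transcription factors that had been expressed in yeast, and the factors were then given DNA barcodes and pooled with a tag-only sample. The pools were incubated with 200 nmole of a random double-stranded 16-mer DNA library in Tris/NaCl/DTT/glycerol buffer for 30 min at room temperature, washed, crosslinked with 0.1% formaldehyde and proximity-ligated with BsaI/T4 ligase at 37 °C for 1 h. PCR amplification and Illumina NextSeq500 sequencing came last. Binding signal is each hexamer's read frequency for a factor divided by its frequency for the tag-only sample.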

Another assay has as its target T2, GABPA (Homo sapiens, UniProt Q06546 1-454).
T2 sequence: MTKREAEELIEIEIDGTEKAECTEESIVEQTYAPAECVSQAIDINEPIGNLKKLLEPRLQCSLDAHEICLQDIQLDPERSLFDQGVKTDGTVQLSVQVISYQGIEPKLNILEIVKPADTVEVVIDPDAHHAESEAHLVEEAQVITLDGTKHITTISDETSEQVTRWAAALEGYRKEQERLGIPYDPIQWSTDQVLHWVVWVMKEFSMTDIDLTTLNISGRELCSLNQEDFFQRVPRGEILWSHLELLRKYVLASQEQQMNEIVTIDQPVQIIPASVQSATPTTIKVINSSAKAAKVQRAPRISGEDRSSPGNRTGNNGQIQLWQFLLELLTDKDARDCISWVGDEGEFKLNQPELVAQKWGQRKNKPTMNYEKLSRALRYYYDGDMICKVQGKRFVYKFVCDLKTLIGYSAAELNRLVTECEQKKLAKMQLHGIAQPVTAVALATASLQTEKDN
A digest of the protocol: as §1

The target in a further assay is T3, ERG (Homo sapiens, UniProt P11308 1-479).
T3 sequence: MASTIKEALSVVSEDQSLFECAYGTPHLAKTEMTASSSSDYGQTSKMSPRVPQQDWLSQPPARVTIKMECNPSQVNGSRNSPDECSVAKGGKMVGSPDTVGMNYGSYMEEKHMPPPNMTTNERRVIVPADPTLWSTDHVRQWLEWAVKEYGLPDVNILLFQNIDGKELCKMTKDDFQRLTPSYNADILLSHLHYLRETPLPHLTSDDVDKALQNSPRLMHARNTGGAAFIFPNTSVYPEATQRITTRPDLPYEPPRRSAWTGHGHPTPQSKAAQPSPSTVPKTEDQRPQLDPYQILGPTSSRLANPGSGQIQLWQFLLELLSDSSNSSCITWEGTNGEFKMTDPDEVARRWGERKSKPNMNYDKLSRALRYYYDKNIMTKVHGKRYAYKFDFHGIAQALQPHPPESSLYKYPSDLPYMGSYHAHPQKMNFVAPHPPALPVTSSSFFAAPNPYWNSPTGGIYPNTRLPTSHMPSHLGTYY
A digest of the protocol:
as §1

The target in the next assay is ELF1 (Homo sapiens, UniProt P32519 1-619). In outline: as §1
ELF1, sequence (P32519 whole entry): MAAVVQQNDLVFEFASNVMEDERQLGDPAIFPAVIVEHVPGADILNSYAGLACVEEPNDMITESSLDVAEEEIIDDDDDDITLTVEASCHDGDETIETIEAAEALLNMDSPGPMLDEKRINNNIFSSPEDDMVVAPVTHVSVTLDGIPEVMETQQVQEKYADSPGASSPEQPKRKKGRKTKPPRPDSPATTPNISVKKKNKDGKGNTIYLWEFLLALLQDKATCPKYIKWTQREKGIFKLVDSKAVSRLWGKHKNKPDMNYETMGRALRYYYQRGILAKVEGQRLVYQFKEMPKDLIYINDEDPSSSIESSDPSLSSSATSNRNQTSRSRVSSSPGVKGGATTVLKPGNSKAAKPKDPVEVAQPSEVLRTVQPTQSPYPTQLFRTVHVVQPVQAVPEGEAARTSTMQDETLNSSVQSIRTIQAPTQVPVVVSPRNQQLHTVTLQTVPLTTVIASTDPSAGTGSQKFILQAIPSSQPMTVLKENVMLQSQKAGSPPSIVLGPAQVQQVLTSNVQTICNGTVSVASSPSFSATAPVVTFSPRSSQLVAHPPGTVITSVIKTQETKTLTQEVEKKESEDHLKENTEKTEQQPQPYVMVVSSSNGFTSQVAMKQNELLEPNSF
In a further assay the target is T4, EHF (Homo sapiens, UniProt Q9NZC4 1-300).
T4 sequence: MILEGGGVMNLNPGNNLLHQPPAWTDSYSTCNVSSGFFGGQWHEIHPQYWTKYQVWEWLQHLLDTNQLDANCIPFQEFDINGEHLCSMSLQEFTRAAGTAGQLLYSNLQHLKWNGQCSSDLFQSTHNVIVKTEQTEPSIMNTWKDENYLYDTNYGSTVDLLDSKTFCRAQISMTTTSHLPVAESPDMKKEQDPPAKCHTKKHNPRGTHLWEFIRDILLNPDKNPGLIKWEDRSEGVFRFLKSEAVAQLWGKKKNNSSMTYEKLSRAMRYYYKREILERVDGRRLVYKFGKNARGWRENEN
A digest of the protocol:
as §1

The target in a further assay is SPI1 (Homo sapiens, UniProt P17947 1-270). A digest of the protocol: as §1
The next assay has as its target T5, ELK3 (Homo sapiens, UniProt P41970 1-407).
T5 sequence: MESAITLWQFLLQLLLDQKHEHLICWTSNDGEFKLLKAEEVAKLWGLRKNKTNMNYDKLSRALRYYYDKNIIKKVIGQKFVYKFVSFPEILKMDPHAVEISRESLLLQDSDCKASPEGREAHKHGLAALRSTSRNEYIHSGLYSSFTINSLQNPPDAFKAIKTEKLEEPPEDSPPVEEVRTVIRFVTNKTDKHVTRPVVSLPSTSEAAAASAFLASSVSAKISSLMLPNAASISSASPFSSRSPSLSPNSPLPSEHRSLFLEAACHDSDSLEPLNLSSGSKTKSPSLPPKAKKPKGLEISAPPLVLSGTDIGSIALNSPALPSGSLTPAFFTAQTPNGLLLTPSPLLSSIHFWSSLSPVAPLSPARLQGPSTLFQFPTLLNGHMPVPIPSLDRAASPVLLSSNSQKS
In outline: as §1

A further assay addresses ETV5 (Homo sapiens, UniProt P41161 1-510). In outline:
as §1

For another assay, the target named is T6, SPIC (Homo sapiens, UniProt Q8N5J4 1-248).
T6 sequence: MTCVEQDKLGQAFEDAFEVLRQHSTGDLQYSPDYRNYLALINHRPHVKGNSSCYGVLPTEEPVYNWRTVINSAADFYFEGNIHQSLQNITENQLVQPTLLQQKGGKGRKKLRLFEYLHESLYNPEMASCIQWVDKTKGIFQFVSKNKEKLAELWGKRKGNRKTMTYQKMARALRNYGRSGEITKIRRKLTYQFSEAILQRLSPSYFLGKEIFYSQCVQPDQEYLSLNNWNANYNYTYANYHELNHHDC
In outline:
as §1

The next assay addresses ELF4 (Homo sapiens, UniProt Q99607 1-663). In outline:
as §1

The target of the next assay is ETV1 (Homo sapiens, UniProt P50549 1-477). In outline: as §1
ETV1, sequence (P50549 whole entry): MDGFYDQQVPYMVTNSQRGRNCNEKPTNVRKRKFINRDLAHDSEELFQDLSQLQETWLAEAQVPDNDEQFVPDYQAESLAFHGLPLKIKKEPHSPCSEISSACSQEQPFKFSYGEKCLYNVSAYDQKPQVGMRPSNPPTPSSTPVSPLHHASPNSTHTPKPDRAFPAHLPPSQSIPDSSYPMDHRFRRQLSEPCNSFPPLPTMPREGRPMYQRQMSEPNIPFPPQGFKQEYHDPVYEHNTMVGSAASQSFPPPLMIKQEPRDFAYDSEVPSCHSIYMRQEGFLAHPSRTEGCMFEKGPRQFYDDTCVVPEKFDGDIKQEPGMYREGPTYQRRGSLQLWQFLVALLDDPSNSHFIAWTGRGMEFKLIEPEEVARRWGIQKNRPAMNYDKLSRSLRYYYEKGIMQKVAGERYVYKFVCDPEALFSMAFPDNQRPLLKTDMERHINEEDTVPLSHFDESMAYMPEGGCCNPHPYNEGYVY
For a further assay, the target named is T7, ERF (Homo sapiens, UniProt P50548 1-548).
T7 sequence: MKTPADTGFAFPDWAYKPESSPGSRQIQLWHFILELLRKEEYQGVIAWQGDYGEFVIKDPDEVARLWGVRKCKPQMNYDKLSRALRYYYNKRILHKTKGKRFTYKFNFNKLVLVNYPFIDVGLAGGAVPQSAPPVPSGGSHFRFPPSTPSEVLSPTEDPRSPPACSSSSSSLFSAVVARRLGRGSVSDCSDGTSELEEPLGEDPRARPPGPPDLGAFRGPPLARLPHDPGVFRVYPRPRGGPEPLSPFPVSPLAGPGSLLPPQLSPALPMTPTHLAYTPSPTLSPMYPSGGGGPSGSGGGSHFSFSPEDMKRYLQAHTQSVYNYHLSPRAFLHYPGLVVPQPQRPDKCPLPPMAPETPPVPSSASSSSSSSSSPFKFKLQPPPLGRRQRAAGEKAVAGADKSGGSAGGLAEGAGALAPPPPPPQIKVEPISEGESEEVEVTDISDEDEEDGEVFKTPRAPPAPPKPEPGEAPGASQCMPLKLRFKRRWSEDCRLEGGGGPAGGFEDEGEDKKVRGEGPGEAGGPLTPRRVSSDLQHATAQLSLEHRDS
A digest of the protocol:
as §1

Another assay concerns the target T8, ETV3L (Homo sapiens, UniProt Q6ZN32 1-361).
T8 sequence: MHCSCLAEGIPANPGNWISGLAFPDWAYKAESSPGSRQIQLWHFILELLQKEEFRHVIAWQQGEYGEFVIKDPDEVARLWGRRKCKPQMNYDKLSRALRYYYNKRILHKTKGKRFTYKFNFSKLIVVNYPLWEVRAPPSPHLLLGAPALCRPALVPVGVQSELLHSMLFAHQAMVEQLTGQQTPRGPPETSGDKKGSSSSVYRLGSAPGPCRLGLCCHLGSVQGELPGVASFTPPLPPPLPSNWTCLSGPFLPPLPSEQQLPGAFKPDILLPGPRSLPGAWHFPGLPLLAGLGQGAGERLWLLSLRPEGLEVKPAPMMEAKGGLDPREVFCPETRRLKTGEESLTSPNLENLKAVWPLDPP
A digest of the protocol: as §1

In a further assay the target is T9, ETS2 (Homo sapiens, UniProt P15036 1-469).
T9 sequence: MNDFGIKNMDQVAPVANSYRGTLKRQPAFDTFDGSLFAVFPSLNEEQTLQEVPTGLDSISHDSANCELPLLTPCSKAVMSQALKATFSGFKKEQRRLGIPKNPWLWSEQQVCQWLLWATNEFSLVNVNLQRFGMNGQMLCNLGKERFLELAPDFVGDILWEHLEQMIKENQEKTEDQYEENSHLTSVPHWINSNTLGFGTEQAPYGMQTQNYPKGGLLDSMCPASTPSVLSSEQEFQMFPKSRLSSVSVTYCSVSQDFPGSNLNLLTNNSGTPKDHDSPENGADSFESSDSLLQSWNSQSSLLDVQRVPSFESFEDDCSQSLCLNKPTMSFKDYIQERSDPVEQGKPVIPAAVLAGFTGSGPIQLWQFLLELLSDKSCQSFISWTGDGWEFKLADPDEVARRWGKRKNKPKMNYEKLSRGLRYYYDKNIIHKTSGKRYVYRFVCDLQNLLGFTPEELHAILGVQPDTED
In outline: as §1

Another assay concerns the target T10, ETV3 (Homo sapiens, UniProt P41162-2 1-143).
T10 sequence: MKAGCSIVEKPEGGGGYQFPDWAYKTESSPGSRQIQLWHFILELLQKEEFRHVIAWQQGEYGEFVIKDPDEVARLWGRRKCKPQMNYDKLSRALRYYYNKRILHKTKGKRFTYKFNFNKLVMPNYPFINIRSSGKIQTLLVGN
A digest of the protocol:
as §1

Another assay addresses ETV6 (Homo sapiens, UniProt P41212 1-452). In outline:
as §1

Another assay addresses SPIB (Homo sapiens, UniProt Q01892 1-262). A digest of the protocol:
as §1

In the next assay the target is T11, FEV (Homo sapiens, UniProt Q99581 1-238).
T11 sequence: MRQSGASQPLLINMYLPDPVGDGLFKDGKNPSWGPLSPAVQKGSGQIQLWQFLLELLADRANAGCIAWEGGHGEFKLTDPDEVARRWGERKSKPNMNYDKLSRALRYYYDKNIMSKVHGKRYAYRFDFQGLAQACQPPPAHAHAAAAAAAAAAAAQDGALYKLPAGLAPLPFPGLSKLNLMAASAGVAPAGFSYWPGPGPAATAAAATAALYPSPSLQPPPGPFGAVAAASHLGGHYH
A digest of the protocol: as §1

ETV5, sequence (P41161 whole entry): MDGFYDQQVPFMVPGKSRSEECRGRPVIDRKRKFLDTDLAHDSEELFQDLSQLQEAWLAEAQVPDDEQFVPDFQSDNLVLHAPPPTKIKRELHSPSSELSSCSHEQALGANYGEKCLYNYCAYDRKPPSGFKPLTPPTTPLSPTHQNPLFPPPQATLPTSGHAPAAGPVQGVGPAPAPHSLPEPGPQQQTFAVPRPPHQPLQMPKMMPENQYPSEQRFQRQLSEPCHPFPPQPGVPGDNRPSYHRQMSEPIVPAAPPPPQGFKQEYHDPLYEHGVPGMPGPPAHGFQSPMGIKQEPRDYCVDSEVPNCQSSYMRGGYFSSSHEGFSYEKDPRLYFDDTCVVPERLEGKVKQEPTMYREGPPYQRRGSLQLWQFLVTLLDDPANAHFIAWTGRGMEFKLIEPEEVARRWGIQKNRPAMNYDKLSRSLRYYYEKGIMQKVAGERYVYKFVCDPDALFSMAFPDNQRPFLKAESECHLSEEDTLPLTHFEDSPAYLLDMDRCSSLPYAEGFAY
ELF4, sequence (Q99607 whole entry): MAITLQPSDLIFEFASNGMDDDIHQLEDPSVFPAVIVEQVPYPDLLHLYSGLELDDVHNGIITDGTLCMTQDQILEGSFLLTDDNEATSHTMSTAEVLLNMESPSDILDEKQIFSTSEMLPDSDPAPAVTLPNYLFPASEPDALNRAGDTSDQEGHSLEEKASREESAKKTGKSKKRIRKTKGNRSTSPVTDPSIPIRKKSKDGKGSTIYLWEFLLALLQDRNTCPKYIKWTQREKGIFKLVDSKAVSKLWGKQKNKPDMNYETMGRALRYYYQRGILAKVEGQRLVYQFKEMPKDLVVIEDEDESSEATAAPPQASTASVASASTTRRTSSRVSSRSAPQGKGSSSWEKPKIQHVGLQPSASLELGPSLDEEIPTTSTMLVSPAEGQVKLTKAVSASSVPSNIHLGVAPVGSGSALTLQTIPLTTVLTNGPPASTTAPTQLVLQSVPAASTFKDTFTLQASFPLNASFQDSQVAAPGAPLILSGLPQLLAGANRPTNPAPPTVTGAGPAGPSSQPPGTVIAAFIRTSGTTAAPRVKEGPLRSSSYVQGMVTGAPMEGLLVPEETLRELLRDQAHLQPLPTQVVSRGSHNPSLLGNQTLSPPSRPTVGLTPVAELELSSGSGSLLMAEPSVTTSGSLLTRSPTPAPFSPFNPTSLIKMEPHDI
SPIB, sequence (Q01892 whole entry): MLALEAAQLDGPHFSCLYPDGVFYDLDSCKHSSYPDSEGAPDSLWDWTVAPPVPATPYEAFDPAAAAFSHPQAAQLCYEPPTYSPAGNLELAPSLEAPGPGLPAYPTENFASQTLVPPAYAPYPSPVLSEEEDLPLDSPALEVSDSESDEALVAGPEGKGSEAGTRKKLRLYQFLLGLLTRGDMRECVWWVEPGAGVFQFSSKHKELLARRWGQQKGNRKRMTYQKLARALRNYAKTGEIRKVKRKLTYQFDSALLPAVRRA
ETV6, sequence (P41212 whole entry): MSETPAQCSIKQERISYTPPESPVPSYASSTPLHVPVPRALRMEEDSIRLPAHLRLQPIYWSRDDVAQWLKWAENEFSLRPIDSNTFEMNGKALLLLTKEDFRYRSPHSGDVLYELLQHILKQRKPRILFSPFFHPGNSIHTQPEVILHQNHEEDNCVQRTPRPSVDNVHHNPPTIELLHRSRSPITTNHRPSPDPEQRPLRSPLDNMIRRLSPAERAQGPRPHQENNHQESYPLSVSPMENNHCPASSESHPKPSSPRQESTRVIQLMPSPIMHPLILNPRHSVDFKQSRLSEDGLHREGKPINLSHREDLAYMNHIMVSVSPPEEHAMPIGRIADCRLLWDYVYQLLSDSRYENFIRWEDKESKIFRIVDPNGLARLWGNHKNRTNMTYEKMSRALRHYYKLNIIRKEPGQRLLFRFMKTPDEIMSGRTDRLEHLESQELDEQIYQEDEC

Regarding GTTACG, the binding signal was 1.08 fold enrichment (6-mer frequency, TF over GST control) with FLI1; 1.01 fold enrichment (6-mer frequency, TF over GST control) with GABPA; 1.01 fold enrichment (6-mer frequency, TF over GST control) in the assay with ERG; 1.07 fold enrichment (6-mer frequency, TF over GST control) in the assay with ELF1; 1.03 fold enrichment (6-mer frequency, TF over GST control) in the assay with EHF; 1.01 fold enrichment (6-mer frequency, TF over GST control) with SPI1. For the same sequence, the binding signal with ELK3 was 1.01 fold enrichment (6-mer frequency, TF over GST control); with ETV5, 1.03 fold enrichment (6-mer frequency, TF over GST control); in the assay with SPIC it was 1.05 fold enrichment (6-mer frequency, TF over GST control); with ELF4 it was 1.02 fold enrichment (6-mer frequency, TF over GST control); with ETV1 it was 1.07 fold enrichment (6-mer frequency, TF over GST control); with ERF, 1.06 fold enrichment (6-mer frequency, TF over GST control). Also, the binding signal in the assay with ETV3L was 1.14 fold enrichment (6-mer frequency, TF over GST control); with ETS2, 1.06 fold enrichment (6-mer frequency, TF over GST control); with ETV3 it was 1.04 fold enrichment (6-mer frequency, TF over GST control); in the assay with ETV6 it was 1.09 fold enrichment (6-mer frequency, TF over GST control).

CGCTGG: the binding signal with FLI1 is 1.05 fold enrichment (6-mer frequency, TF over GST control); in the assay with ERG, 1.03 fold enrichment (6-mer frequency, TF over GST control); with ELF1 it was 1.08 fold enrichment (6-mer frequency, TF over GST control); in the assay with EHF, 1 fold enrichment (6-mer frequency, TF over GST control); with SPIB, 1.01 fold enrichment (6-mer frequency, TF over GST control); with FEV, 1.02 fold enrichment (6-mer frequency, TF over GST control). For the same sequence, the binding signal in the assay with ETV5 is 1 fold enrichment (6-mer frequency, TF over GST control); with SPIC, 1.01 fold enrichment (6-mer frequency, TF over GST control); with ELF4, 1.02 fold enrichment (6-mer frequency, TF over GST control); with ERF, 1.05 fold enrichment (6-mer frequency, TF over GST control); with ETV3L, 1.03 fold enrichment (6-mer frequency, TF over GST control); with ETS2, 1.1 fold enrichment (6-mer frequency, TF over GST control). The binding signal in the assay with ETV3 is 1.12 fold enrichment (6-mer frequency, TF over GST control).
